Compound activity from PubChem BioAssay.
D1 ag: activates the human D1 dopamine receptor | P21728 | HEK293 T-REx D1 cells, calcium flux, agonist mode | activation, % at 2 µM | 360,000 tested, 1% active; further: 0% is about no effect
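Tetracycline-induced HEK293 TREx D1 cells, force-coupled to calcium signalling, were dye-loaded with a no-wash calcium kit. Compound was pin-added after a 10 s baseline. Fluorescence was read kinetically at 1 cycle/s for 180 s, with calcium rises flagged as agonism.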
TRHR enhancer: allosteric enhancers of human TRH receptor; TRHR cells, fluo-8 calcium fluorescence, EC20 TRH enhancement; enhancement, % at 2 µM; 360,000 tested, 0.66% active; AID 493056; in the data active means enhancement above about 30%; further: 0% is about no effect
Target sequence (P34981 whole entry, looked up): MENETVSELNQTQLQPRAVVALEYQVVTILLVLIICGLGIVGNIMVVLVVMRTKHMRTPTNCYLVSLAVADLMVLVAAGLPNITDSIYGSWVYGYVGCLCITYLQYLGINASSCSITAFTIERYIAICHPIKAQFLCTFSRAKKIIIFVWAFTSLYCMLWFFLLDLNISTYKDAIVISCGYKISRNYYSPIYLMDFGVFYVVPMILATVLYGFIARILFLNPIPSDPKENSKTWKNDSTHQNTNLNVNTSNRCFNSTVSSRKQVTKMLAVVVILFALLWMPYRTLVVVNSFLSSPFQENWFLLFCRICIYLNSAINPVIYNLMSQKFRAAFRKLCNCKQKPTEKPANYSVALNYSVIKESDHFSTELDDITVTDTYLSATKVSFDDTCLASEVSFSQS
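TRHR-expressing cells loaded with fluo-8 calcium dye were read kinetically (ex 480/em 530) during compound addition, then stimulated with an EC20 of TRH (10 nM final). Enhancement of the Gq-mediated intracellular calcium response was scored.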
D1 PAM: human D1 dopamine receptor positive modulation. P21728. HEK293 TREx D1 cells, calcium flux, dopamine EC20 potentiation. potentiation, % at 10 µM. 360,000 tested, 0.036% active; in the data active means potentiation above about 30%; further: 0% is about no effect
D1 antagonist: antagonists of human D1 dopamine receptor; P21728; activity change, negative = inhibition, % at 10 µM; HEK293 TREx D1 cells, calcium flux, dopamine EC80; stronger effect = lower value; 360,000 tested, 3.2% active; AID 504652; in the data active means activity change below about -30%; further: on the % scale 0 is the no-effect control and ±100 the full control effect
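HEK293 T-REx cells expressing inducible, force-coupled D1 receptor; no-wash Ca dye, 30–90 min RT. Cmpd → 180 s read at 1 Hz → EC80 DA → 180 s read.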
TRHR agonist: agonists of human TRH receptor. P34981. TRHR cells, calcium flux fluo-8, FDSS agonist mode. activation, % at 2 µM. 360,000 tested, 0.18% active; further: 0% is about no effect
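In this calcium-flux screen, cells bearing human TRHR are dye-loaded with fluo-8, baselined for 10 cycles, then exposed to library compounds; positive kinetic calcium responses during the agonist phase mark hits, with TRH as control.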
The depositor's hits bear a star; / = no result shown. In the library only some 4.7% were active in any assay of this set; here they are far more common. Unless noted, no stated cut-off is given here; in the data, active means activation above about 30%; inactive means the rest.

SMILES	D1 ag	TRHR enhancer	D1 PAM	D1 antagonist	TRHR agonist
CC(C)C[C@H]1CN=C(Nc2ccccc2)N1CCCC1CCCCC1	24	2	3	2	2
COC(=O)/C=C1\SC(=Nc2ccc(Cl)c(Cl)c2)NC1=O	2	1	0	10	0
COc1ccc(S(=O)(=O)N/N=C(/C)c2cccc(NC(=O)c3ccccc3Cl)c2)cc1	2	-5	-2	-6	-1
COc1ccc(C(=O)N2CCCCCC2)cc1OC1CCN(C(C)=O)CC1	4	0	-11	-67*	0
Cc1cc(N2CCN(C)CC2)ccc1NC(=O)c1ccc(-c2ccc(Cl)cc2)o1	16	1	-4	-62*	0
O=C(CSc1ccsc1[N+](=O)[O-])N1CCN(c2ccccc2)CC1	0	0	-10	-31*	-1
Cc1cn2c(=O)c(S(=O)(=O)N3CCN(c4cc(Cl)ccc4C)CC3)c(C)nc2s1	2	23	2	7	0
CCCCC(CCC(=O)O)(C(=O)OCC)c1csc(Nc2ccc(OCC)cc2)n1 (centres undefined)	3	-2	2	-20	-1
C=CCNc1ncnc2c1[nH]c1ccccc12	7	3	-4	-1	-1
O=C(c1cc(-c2ccc(Cl)c(Cl)c2)on1)N1CCN(c2ccccc2)CC1	6	-5	-7	-31*	0
CC1CCCN(C(=O)Cn2c(=O)oc3cc(S(=O)(=O)N4CCCCC4)ccc32)C1 (centres undefined)	1	-3	4	27	0
CC(Oc1ccc(C(=O)c2ccccc2)cc1)C(=O)Nc1ccc(S(N)(=O)=O)cc1 (centres undefined)	38*	10	-1	-6	5
O=C(NNC(=O)C1CC1c1ccccc1)c1ccccc1F (centres undefined)	3	7	-5	9	0
CCCCOc1ccc(C(=O)Nc2ccc3c(c2)CCCN3C(=O)c2cccs2)cc1	4	-3	0	-6	1
CC1O[C@@H](O[C@H](C)CC[C@@H](C)O)C(O)C[C@H]1O (some centres undefined)	4	3	0	-3	0
OCCNc1ncnc2c1c(-c1ccccc1)c(-c1ccccc1)n2Cc1ccco1	3	6	-4	-2	0
Cc1ccccc1NC(=O)Cn1nc(-c2ccc(F)cc2)c2cnc3ccccc3c21	3	-1	-6	-37*	0
Cc1c(NC(=O)Nc2cccs2)cccc1[N+](=O)[O-]	18	3	-12	-36*	1
CC(C)Sc1nc2c(c(=O)n1C)SC(C)C2 (centres undefined)	2	-9	-10	-32*	-1
CN(C)CCC(=O)NCC1OCCc2ccccc21 (centres undefined)	1	-8	-5	-34*	-1
Cc1csc2ncc(C(=O)NCc3ccccc3Cl)c(=O)n12	1	-4	-4	-34*	0
CC1(C)C=C(c2ccc(C=O)s2)CC(C)(C)N1C=O	1	-2	-5	-31*	0
CN1CCN(CCCNC(=O)c2ccc(/C=C3\Sc4ccccc4N(Cc4ccccc4F)C3=O)cc2)CC1	19	0	-9	-30*	0
CCOC(=O)c1sc(NC(=O)Nc2ccc(Cl)cc2)cc1C	29	-17	-10	-58*	2
O=C(OC[C@H]1O[C@@H](OC(=O)c2cc(O)c(O)c(OC(=O)c3cc(O)c(O)c(O)c3)c2)[C@H](OC(=O)c2cc(O)c(O)c(OC(=O)c3cc(O)c(O)c(O)c3)c2)[C@@H](OC(=O)c2cc(O)c(O)c(OC(=O)c3cc(O)c(O)c(O)c3)c2)[C@@H]1OC(=O)c1cc(O)c(O)c(OC(=O)c2cc(O)c(O)c(O)c2)c1)c1cc(O)c(O)c(OC(=O)c2cc(O)c(O)c(O)c2)c1	1	-3	-3	-9	-1
O=C(NCc1ccc2c(c1)CCN2C(=O)c1ccncc1)c1ccc(Cl)cc1	5	-3	-3	-16	0
CCOc1ccc(C(C)NC(=S)NCc2ccc(Cl)cc2)cc1 (centres undefined)	35*	-3	-5	/	7
CC(NCC(O)COC1CCC(C(C)(C)C)CC1)c1ccccc1 (centres undefined)	112*	14	25	0	1
Cc1cccc(C)c1NC(=O)CNC(=O)c1ccncc1	1	6	-3	10	1
CCC1CN(C(=O)N2CCC(C(=O)NCCc3ccccc3Cl)CC2)c2cc(C)ccc2O1 (centres undefined)	1	-5	3	-5	0
